HT1080 IDH1KD tx: toxicity to HT-1080 IDH1 knockdown cells (counter line); HT-1080 IDH1 knockdown viability, ATP luminescence, 48 h; Potency, µM (highest dose often 46.1 µM), without a hit: at the top dose activity, negative = toxicity, hits mostly cytotoxic; 360,000 compounds, 2% hits;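 also: potency is read from the fitted curve at half-maximal effect; 0% = DMSO wells and -100% = cell-free medium wells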
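Using the IDH1-knockdown HT-1080 line run in the same batch and compound series as the NT line, viability after 48 h at 37 °C was determined by CellTiter-Glo luminescence and expressed as % activity.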
DT40 TDP1 no CPT: qHTS for Inhibitors of human tyrosyl-DNA phosphodiesterase 1 (TDP1): qHTS in cells in absence of CPT. 420,000 compounds, 15% hits. Potency, µM (titrated, usually from 46.2 µM), for inactives: at the top dose activity change, negative = growth inhibition, most hits filed as inhibitors. DT40 Tdp1-/- hTDP1 cells, no CPT, ATP luminescence, 48 h; also: potency is read from the fitted curve at half-maximal effect; nearly all actives have a fitted effect of over 55% in size
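Readout: luminescence from CellTiter-Glo after 30 min in the dark at RT. Cells: DT40 Tdp1-/- with stable hTDP1, 400/well. Exposure: compounds alone, ≥48 hr, 37 °C.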
HT1080-NT tox: kills 2HG-producing HT-1080-NT fibrosarcoma cells | HT-1080-NT fibrosarcoma viability, CellTiter-Glo ATP luminescence, 48 h | Potency, µM (doses to about 46.1 µM), for the others: at the top dose activity, negative = less viability, hits mostly cytotoxic | 360,000 compounds, 1.6% hits | AID 686970;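 also: NT is the 2HG producing partner of a matched IDH1 knockdown line; potency is read from the fitted curve at half-maximal effect; 0% = DMSO-treated cells and -100% = media-only wells without cells; nearly all actives have a fitted effect of over 55% in size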
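HT-1080-NT fibrosarcoma cells (2HG-overproducing), 750 cells/well in RPMI with 5% FBS, dosed after 2 h and incubated 48 h at 37C. CellTiter-Glo luminescence normalized to DMSO and no-cell wells; concentration-response curves fitted and classed.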
TDP1 cell CPT: DT40-hTDP1 cell growth loss with CPT; chicken DT40 Tdp1-/-;hTDP1 cells + 20 nM CPT, ATP luminescence, 48 h; Potency, µM (doses to about 46.2 µM), inactives show at the top dose activity change, negative = growth inhibition, most hits filed as inhibitors; 420,000 compounds, 12% hits; also: potency is read from the fitted curve at half-maximal effect; nearly all actives have a fitted effect of over 55% in size
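Chicken DT40 Tdp1-/- cells complemented with human TDP1, 400 cells/well, exposed to compounds plus 20 nM camptothecin for at least 48 h at 37 C; viability read as ATP content by CellTiter-Glo luminescence.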
IL1B secr inh: inflammasome signaling inhibition, IL-1 beta readout; THP-1 LPS/ATP IL-1B secretion, AlphaLISA, 16 h; stronger effect = lower value; activity change, % at 57.5 µM; 360,000 compounds, 4.7% hits; in the data active = activity change below about -50%; inconclusive = mostly about -30% to -49%
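THP-1 cells pretreated 1 hr with compounds (up to 57.5 uM final), then stimulated with LPS (250 ng/mL final) plus ATP (1.25 mM final); secreted IL-1B measured by AlphaLISA after 16 hr, decreased signal indicating inhibition.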
* = called active by the depositor; ? = inconclusive; . = no result shown; ! = not confirmed by another sample; [ ] = another dose, or the depositor's remark. The list is not random: actives were taken first. Their share in the collection is about 19%. Unless noted, calls follow the shape of the dose curve; as a rule, active = well fitted curve in the direction sought with a large enough effect; inconclusive = small, poorly fitted or top-dose-only effect, or another doubt; inactive = no such curve, though single readings can be large; an effect the other way counts as inactive or inconclusive. Unless noted, % is scaled to controls: 0 for no effect and ±100 for the full control effect.

SMILES	HT1080 IDH1KD tx	DT40 TDP1 no CPT	HT1080-NT tox	TDP1 cell CPT	IL1B secr inh
O=C(NCc1cccnc1)c1cc(C2CCCCN2C(=O)c2ccc3ccccc3c2)on1 (stereo not given)	0.0%	?	-6.1%	?	-3.7
Cc1ccc(S(=O)(=O)NCc2ccncc2)cc1	6.51µM*	3.66µM*	-16.2%	4.11µM*	42.4
Cc1ccc(-c2cc(C(=O)N3CCN(S(=O)(=O)c4ccc(Br)s4)CC3)[nH]n2)cc1C	.	13µM*	.	14.6µM*	.
CCc1ccc(OC(=O)c2cccnc2)cc1	-1.3%	-8.8%	0.0%	-9.2%	7.8
CC(C)N(C(=O)COC(=O)CNC(=O)c1ccc(Br)cc1)c1ccccc1	-0.1%	-25.8%	8.5%	4.0%	2.3
COc1ccccc1CNC(=O)C1CCC(CNS(=O)(=O)c2ccc3c(c2)CCCC(=O)N3)CC1 (stereo not given)	.	-28.5%	.	-20.7%	.
CCOc1cc(S(=O)(=O)NCCc2cccc(C)c2)c(OCC)cc1-n1cnnn1	9.4%[9.24 µM]	-22.1%	1.1%	?	-22.6
COc1ccc(C(=O)c2ccc(OC)c(OC)c2OC)cc1	10.3µM*	3.66µM*	?	3.66µM*	-6.8
CCCCNc1nc(N)nc(-c2cc(Cl)ccc2O)n1	0.2%	16.4µM*	-11.3%	18.4µM*	-83.7*
Cc1ccccc1/C=C1\CCCc2ccccc2C1=O	-15.5%	-26.4%	-15.2%	-21.1%	0.0
CC(C)c1ccc(NC(=S)NNC(=O)c2cccs2)cc1	-20.9%	-0.2%	-4.2%	7.0%	-29.2
Cc1c(NC(=O)c2cccc(-c3cc4ccccc4oc3=O)c2)cccc1-c1nc2ncccc2o1	-23.8%	20.6µM*	-23.7%	25.9µM*	30.6
CCN(CC)S(=O)(=O)c1ccc(NC(=O)CC(NC(C)=O)c2ccccc2)cc1 (stereo not given)	1.0%	-6.0%	-1.8%	-26.1%	-17.1
CCOC(=O)c1cc(-c2ccc(OC)cc2)n(CCC(=O)Nc2ccccc2OC)c1C	.	20.6µM*	.	14.6µM*	.
CN1CCN(c2ccc(Nc3ccnc4cc(Cl)ccc34)cc2)CC1	20.6µM*	5.8µM*	?	4.61µM*	-89.6*
Cc1cccc(-n2c3c(cc(-c4nc(-c5ccc(Cl)cc5)cs4)c2=O)C(=O)CC(C)(C)C3)c1	.	-2.2%	.	0.0%	.
Cc1nc(-c2ccc(Cl)cc2)sc1CCNC(=O)c1ccc(C(F)(F)F)cc1	.	11.6µM*	.	8.2µM*	.
Nc1nc(NCc2ccccc2)nc(NCc2ccccc2)c1[N+](=O)[O-]	6.4%	-14.9%	9.7%	-4.2%	-4.4
CCCCN(CC)CCCNC(=O)c1cc2cc3ccc(OC)cc3nc2o1	-20.5%	?	-17.9%	?	-50.4*
O=C(NCc1ccc(F)cc1)c1cc(C2CCCCN2C(=O)c2ccc3c(c2)CCO3)on1 (stereo not given)	-13.6%	18.4µM*	1.7%	18.4µM*	-9.3
Cc1ccc(-c2ccc(=O)n(CCC(=O)N3CCN(c4cccc(C)c4)C(C)C3)n2)cc1 (stereo not given)	-13.5%	?	1.8%	?	?
COc1ccccc1Cc1nc2ccccc2nc1SCC(=O)Nc1ccc2c(c1)OCO2	.	-16.0%	.	-0.1%	.
COc1ccc(C(=O)NCCN2C(=O)S/C(=C\c3cccnc3)C2=O)c(OC)c1OC	17.0%	?	-2.9%	?	-5.4
CC(=O)c1ccc(-c2cnc3c(NC=O)cc(-c4ccccc4Oc4ccccc4)cn23)cc1	?	20.6µM*	?	?	-15.1
Cc1[nH]c2ccccc2c1C(=O)CSc1nccc(=O)[nH]1	6.4%	11.3%	-0.4%	-10.4%	19.0
SMILES	HT1080 IDH1KD tx	DT40 TDP1 no CPT	HT1080-NT tox	TDP1 cell CPT	IL1B secr inh
Cc1ccc(C(=O)Nc2ccccc2C(=O)OCc2cc(=O)n3nc(C4CC4)sc3n2)cc1	.	-11.9%	.	5.5%	.
CCOC(=O)C1CCN(C(=O)c2ccc3c(c2)C(=O)N(c2ccccc2C)C3=O)CC1	16.3%	-20.5%	7.4%	-5.0%	15.4
Cc1cc(=O)n2c3ccccc3n(CC(O)CN3CCCC3)c2c1C#N (stereo not given)	?	?	?	?	-65.1*
COCCCNC(=O)CSc1nc2c(sc3ccccc32)c(=O)n1CCc1ccc(OC)c(OC)c1	.	5.17µM*	.	?	.
Cc1cc(=O)oc2cc(Oc3ncccc3[N+](=O)[O-])ccc12	8.8%	-9.0%	8.8%	23.2%	2.7
O=C(CSc1nc2c(c(=O)n1-c1ccccc1)SCC2)N1CCN(c2ccccc2)CC1	-0.2%	?	-1.2%	18.4µM*	-19.6
Nc1nc(N)nc(-c2cc([N+](=O)[O-])ccc2O)n1	-5.5%	-22.5%	-3.0%	-13.1%	6.1
C=C(CO)C1Cc2c(ccc3c2OC2COc4cc(OC)c(OC)cc4C2C3=O)O1 (stereo not given)	.	0.237µM*	.	0.299µM*	.
CC(C)CCC[C@](C)(O)c1ccc(C(=O)O)cc1O	3.4%	-5.2%	13.8%	0.6%	15.5
O=C(Nc1ccc(Br)cc1)c1ccc(F)c(S(=O)(=O)N2CCc3ccccc32)c1	.	20.6µM*	.	23.1µM*	.
CCOc1cc(CNCCN2CCOCC2)ccc1OCc1ccccc1Cl	?	18.4µM*	?	?	?
CCN1CCc2c(sc(NC(=O)C3CCCCC3)c2C(=O)OC)C1	-13.0%	?	-6.3%	25.9µM*	-7.8
S=C(Nc1ccc2nsnc2c1)N1CCCCC1	?	-25.6%	?	11.1%	-64.3*
CCN(CC)CCC=C(c1cccs1)c1cccs1	-15.9%	23.1µM*	-14.3%	?	-24.0
CCc1cc(C(=O)N(C)CC(=O)Nc2c(Cl)cccc2Cl)sc1C	8.9%	-18.0%	4.4%	-14.2%	-6.5
